Screening data as filed in PubChem BioAssay.
Compounds with a hit are over-represented: about 5.7% of the library has one in this group of screens.
hgDAF12 agonist = hgDAF-12 agonism, primary luciferase screen; HEK293 GAL4-hgDAF12 UAS-luciferase reporter, agonist luminescence; normalized to butyrate control; activation, % at 6.8 µM; 370,000 compounds, 1.8% hits; AID 687014;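 active = activation above a cutoff set at the mean of all screened compounds plus 3 SD, cut at about 10% in these data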;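 also: 0% = DMSO wells and 100% = sodium butyrate wells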
DAX1 inh-1 = DAX1 (NR0B1) inhibition, primary screen | 370,000 compounds, 1.1% hits | inhibition, % at 6.8 µM | HEK293T StAR-luciferase reporter, SF-1/DAX-1 repression relief;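 active = inhibition above the mean over all tested compounds plus 3 SD, cut at about 3.6% in these data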;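 also: 0% = DAX-1 cells with DMSO and 100% = cells lacking DAX-1 with DMSO; higher inhibition means more luminescence from relief of DAX-1 repression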
AHR activator = activates the human aryl hydrocarbon receptor. P35869. AHR-responsive luciferase reporter cells, luminescence. activation, % at 5 µM. 320,000 compounds, 2.5% hits. AID 2796; in the data active = activation above about 47%;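 also: 0% = vehicle wells and 100% = reference agonist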
Target sequence (P35869 whole entry, looked up): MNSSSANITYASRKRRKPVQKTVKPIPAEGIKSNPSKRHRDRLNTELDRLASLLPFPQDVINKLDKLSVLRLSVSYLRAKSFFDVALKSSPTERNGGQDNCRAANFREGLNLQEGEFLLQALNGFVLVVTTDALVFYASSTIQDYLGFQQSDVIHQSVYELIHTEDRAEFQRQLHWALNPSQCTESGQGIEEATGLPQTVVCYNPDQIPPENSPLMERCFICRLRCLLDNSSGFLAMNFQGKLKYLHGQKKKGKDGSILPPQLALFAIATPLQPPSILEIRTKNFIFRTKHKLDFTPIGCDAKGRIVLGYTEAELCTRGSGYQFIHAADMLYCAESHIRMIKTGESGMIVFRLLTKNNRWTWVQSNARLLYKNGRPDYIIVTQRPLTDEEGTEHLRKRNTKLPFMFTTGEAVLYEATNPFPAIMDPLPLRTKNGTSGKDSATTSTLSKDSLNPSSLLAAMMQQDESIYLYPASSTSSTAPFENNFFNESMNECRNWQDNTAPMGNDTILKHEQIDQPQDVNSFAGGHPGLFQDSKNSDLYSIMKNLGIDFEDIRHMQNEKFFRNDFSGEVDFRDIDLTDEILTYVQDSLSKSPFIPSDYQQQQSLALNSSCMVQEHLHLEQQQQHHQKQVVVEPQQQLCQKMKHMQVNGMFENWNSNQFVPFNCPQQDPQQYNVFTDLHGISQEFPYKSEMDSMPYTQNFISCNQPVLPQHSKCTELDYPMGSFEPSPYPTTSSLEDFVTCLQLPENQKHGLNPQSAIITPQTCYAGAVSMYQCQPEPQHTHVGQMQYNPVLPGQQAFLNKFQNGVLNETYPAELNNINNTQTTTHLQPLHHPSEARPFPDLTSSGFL
ssDAF-12 act = activates DAF-12 receptor from parasite S. stercoralis. HEK293 ssDAF-12/GRIP1 lit1-tk-luc reporter, luminescence; % of 3 µM dafachronic acid response. activation, % at 6.8 µM. 370,000 compounds, 1% hits. AID 652126;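 active = activation above the mean over all tested compounds plus 3 SD, cut at about 0.9% in these data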;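 also: 0% = DMSO-only wells and 100% = 3 µM delta7-dafachronic acid wells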
hcDAF-12 act = H. contortus DAF-12 activation, primary screen | HEK293 hcDAF-12 lit1-tk-luc reporter, luminescence; 0% DMSO, 100% Δ7-dafachronic acid | 370,000 compounds, 1.4% hits | AID 652067 | activation, % at 6.8 µM;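 active = activation above the mean of all tested compounds plus 3 SD, cut at about 5.5% in these data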;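 also: 100% = response to 3 µM Δ7-dafachronic acid high control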
DAX1 inh-2 = inhibitors of human orphan nuclear receptor DAX1 (NR0B1). HEK293 Gal4-DAX1 luciferase reporter, luminescence. inhibition, % at 6.75 µM. P51843. 340,000 compounds, 0.99% hits;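 active = inhibition above the mean over all tested compounds plus 3 SD, cut at about 4.2% in these data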;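 also: 0% = DAX1-transfected cells with DMSO and 100% = empty-vector control cells with DMSO; inhibition shows as a rise in luminescence from relieved DAX1 repression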
AHR act confirm = human AHR activation, confirmation | shares compounds with AHR activator | human cells, AHR-responsive luciferase reporter, luminescence | activation, % at 9 µM | 2,300 compounds, 87% hits; in the data active = activation above about 49%;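 also: HepG2 hepatoma cells carrying a DRE-driven firefly luciferase reporter; 0% = vehicle wells and 100% = reference agonist wells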
PXR counter = counter-screen for AHR activators: human PXR activators. shares compounds with AHR activator. cell-based PXR reporter, luciferase luminescence. activation, % at 11.6 µM. 2,300 compounds, 88% hits. AID 434939; in the data active = activation above about 11%;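 also: human hepatoma DPX-2 cells expressing full-length human PXR; 0% = DMSO and 100% = reference agonist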
DAX1 conf = confirmation of human DAX1 (NR0B1) inhibitors. shares compounds with DAX1 inh-1. HEK293T StAR-promoter luciferase reporter, SF-1/DAX-1 repression. inhibition, % at 6.8 µM. 2,400 compounds, 87% hits;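 active = inhibition above the average of every tested compound plus 3 SD, cut at about 3.8% in these data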;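 also: 0% = DAX-1 cells with DMSO and 100% = no DAX-1 control cells with DMSO; active compounds raise luminescence by relieving repression of the StAR reporter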
SF1 AF2mut Luc = nonselective inhibitor or artifact in SF-1 mutant DAX1 counter-screen | shares compounds with DAX1 inh-1 | HEK293 StAR-luciferase, SF-1 AF2 mutant, luminescence | inhibition, % at 6.8 µM | 2,400 compounds, 78% hits | AID 652136;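 active = inhibition above the mean of all tested compounds plus 3 SD, cut at about 3% in these data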;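 also: 0% = DAX-1 transfected cells with DMSO and 100% = cells without DAX-1 with DMSO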
LXRb hcDAF ctr = counter-screen for hcDAF-12 agonists: agonists of human LXR-beta | 3,400 tested, under 10 active | activation, % at 6.8 µM | HEK293 Gal4-LXR tk-luc reporter, luminescence, 24 h; normalized: DMSO 0%, positive control 100% | shares compounds with hcDAF-12 act | AID 743027;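 active = mean percent activation of the reporter above a cutoff set as the average over tested compounds plus their standard deviation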
hcDAF12 ag = hcDAF-12 agonism, confirmation assay; HEK293 hcDAF-12 lit1-tk-luc reporter, luminescence; % of Δ7-dafachronic acid response; shares compounds with hcDAF-12 act; activation, % at 6.8 µM; 3,400 compounds, 61% hits;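 active = mean activation across triplicate tests above the threshold derived from the earlier primary screen, cut at about 5.5% in these data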;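 also: 0% = DMSO only wells and 100% = 3 µM Δ7-dafachronic acid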
hgDAF12 conf = confirmation of H. glycines DAF-12 agonists; shares compounds with hgDAF12 agonist; HEK293 GAL4-hgDAF12 luciferase reporter, agonist mode; percent of butyrate response; activation, % at 6.8 µM; 3,300 compounds, 80% hits;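 active = mean activation over triplicate wells above the hit cutoff derived from the earlier primary screen, cut at about 11% in these data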;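 also: 0% = DMSO low control and 100% = 2 mM sodium butyrate high control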
LXR ag 2 = activates human LXR-beta, counter-screen for DAF-12 agonists. shares compounds with hgDAF12 agonist. 3,300 tested, under 10 active. AID 743051. HEK293 Gal4-LXR luciferase reporter, 24 h. activation, % at 6.8 µM;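 active = mean activation of the triplicate above a set limit carried over from the primary screen, none filed active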
* hit, by the source's call; / = not tested or not shown.

SMILES	hgDAF12 agonist	DAX1 inh-1	AHR activator	ssDAF-12 act	hcDAF-12 act	DAX1 inh-2	AHR act confirm	PXR counter	LXRb hcDAF ctr	hcDAF12 ag	hgDAF12 conf	LXR ag 2	others
COC(=O)c1nn(-c2ccc3c(c2)OCO3)cc1O	5	2	8	-1	3	1	/	/	/	/	/	/
Cc1ccc(-c2cn(-c3ccccc3)c(=S)[nH]2)cc1C	20*	1	81*	0	6.2*	4	12	38*	/	/	14*	1
COc1cccc(C(=O)Nc2nnc(C(C)C)s2)c1	10	4.8*	133*	0	6.8*	0	0	28*	1	7.3*	/	/	DAX1 conf=9.0*;SF1 AF2mut Luc=3.1*
CCCCCc1nc2c(=O)n(C)c3ccccc3c2o1	4	0	21	-1	0	-1	/	/	/	/	/	/
CC1CCN(C(=O)CN2C(=O)C(C)(C)Oc3ccc(C(=O)NC(C)C)cc32)CC1	0	0	0	-1	-2	1	/	/	/	/	/	/
O=C(Nc1ccc(Cl)cn1)c1ccccc1F	15*	3	148*	1.2*	6.6*	2	77*	21*	1	7.8*	18*	1
COc1ccc(-n2nc3cc(N)c(Br)cc3n2)cc1	13*	2	98*	1.2*	13*	5.8*	124*	30*	1	12*	/	/
COc1ccc(C(=O)Cn2c(=O)oc3ccc(C)cc32)cc1	-1	0	-2	-1	-1	0	/	/	/	/	/	/
Cc1nnc(C)n1/N=C/c1cc2ccccc2nc1Cl	1	0	2	-1	5	1	/	/	/	/	/	/
Cc1cccnc1Nc1nc(-c2ccc(F)cc2)cs1	18*	3	126*	1.9*	10*	6.2*	131*	17*	1	8.2*	16*	1
Cc1ccc(C(=O)Nc2ccc3c(c2)OCO3)cc1Cl	18*	11*	94*	0	6.1*	4.8*	118*	38*	/	/	20*	1	DAX1 conf=11*;SF1 AF2mut Luc=6.6*
CC1=C(C(=O)Nc2ccccc2)C(c2ccccc2[N+](=O)[O-])NC(=O)N1 (centres undefined)	3	0	27	-1	2	0	/	/	/	/	/	/
CCCCC(CC)C(=O)Oc1ccc(O)c(C(C)(C)C)c1 (centres undefined)	0	-1	0	-1	-2	0	/	/	/	/	/	/
O=C(Nc1nccs1)c1csc2c1CCCC2	14*	0	84*	0	7.2*	1	121*	25*	0	4	10	0
COC(=O)C1=C(C)N(C)C(=S)NC1c1ccc(Cl)cc1 (centres undefined)	-2	0	0	-2	-1	0	/	/	/	/	/	/
Cc1ccccc1C(=O)O/N=C(\N)c1ccccc1	8	3	79*	0.9*	10*	4	95*	8	2	25*	/	/
CNC(=O)c1cc2c(ccc3ccccc32)o1	4	0	108*	-1	7.9*	0	102*	13*	0	1	/	/
c1ccc2c(C3=NNC(=NC4CC4)SC3)c[nH]c2c1	20*	7.0*	97*	2.1*	14*	0	8	11*	2	7.6*	13*	1	DAX1 conf=19*;SF1 AF2mut Luc=7.1*
NCCSc1c(-c2ccccc2)[nH]c2ccccc12	0	0	12	-1	2	1	/	/	/	/	/	/
CCCc1c(C)c2c(C)[nH]nc2oc1=O	-3	0	4	-1	-1	0	/	/	/	/	/	/
Cc1ccc2c(c1)c1c3n2CCN(CCC(=O)O)C3CCC1 (centres undefined)	1	0	-3	-1	0	1	/	/	/	/	/	/
COc1cc(N)ccc1NC(=O)c1cc2ccccc2o1	17*	1	107*	0	4	4	141*	12*	/	/	9	1
CC(c1ccccc1)c1nnc(NC(=O)Nc2ccccc2)s1 (centres undefined)	3	1	10	-1	-1	-1	/	/	/	/	/	/
S=C(NCCc1ccccn1)Nc1ccccc1Cl	-2	0	-2	-2	-2	0	/	/	/	/	/	/
CC1CCN(CCCOc2ccc(OCc3ccccc3)cc2)CC1	1	0	13	-1	-1	-1	/	/	/	/	/	/
SMILES	hgDAF12 agonist	DAX1 inh-1	AHR activator	ssDAF-12 act	hcDAF-12 act	DAX1 inh-2	AHR act confirm	PXR counter	LXRb hcDAF ctr	hcDAF12 ag	hgDAF12 conf	LXR ag 2	others
Cc1ccc(NC2=C/C(=N\S(=O)(=O)c3cccs3)c3ccccc3C2=O)c(C)c1	/	/	13	/	/	-6	/	/	/	/	/	/
COCC(=O)NCCNc1nc2ccc(C)cc2cc1C	2	1	27	-1	-1	0	/	/	/	/	/	/
O=C(NC(=S)NCc1ccccc1)c1ccc(Br)o1	1	0	15	-1	1	1	/	/	/	/	/	/
COc1ccc(O)c(-c2cc(-c3ccc(F)cc3)n[nH]2)c1	9	1	96*	1.0*	7.6*	2	159*	15*	1	6.3*	/	/
Cc1c(C(=O)Nc2ccccn2)oc2ccccc12	14*	4.7*	115*	3.3*	13*	3	212*	21*	2	17*	23*	1	DAX1 conf=11*;SF1 AF2mut Luc=5.8*
N#C/C(=C/c1cccs1)c1nc2ccccc2[nH]1	18*	0	117*	-1	6.8*	-1	125*	22*	1	8.4*	14*	1
O=C(Nc1ccc2c(c1)OCO2)c1n[nH]c(=O)c2ccccc12	18*	3	132*	-1	2	2	132*	43*	/	/	9	1
